Compounds with a hit are over-represented: about 2.6% of the library has one in this group of screens.
LGR2 antag: Drosophila LGR2 receptor signaling inhibition; 380,000 compounds, 0.35% hits; inhibition, % at 9.99 µM; HEK293 LGR2, CRE-luciferase, bursicon-stimulated, 4 h;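 active = drop in luminescence signal, shown as inhibition above about 50% in the replicate tests, limit read from the data, passing the limit was not always enough; inconclusive = probably only some replicates passing the limit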;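 also: agonist challenge used bursicon conditioned medium at about half maximal strength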
TROY NFkB inh: inhibitors of TROY-dependent NF-kB signaling | inhibition, % at 10 µM | AID 1347056 | 360,000 compounds, 0.98% hits | Q293 LMP1-TROYcd NF-kB luciferase reporter, 4 h;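 active = compounds whose plate-normalised and pattern-corrected inhibition of the luciferase reporter signal at the single screening dose is 50% or more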
LMP1 NFkB inh: inhibitors of Epstein-Barr LMP1-induced NF-kappaB reporter; 350,000 compounds, 0.69% hits; inhibition, % at 12.5 µM; LMP1-induced NF-kappaB luciferase reporter cells, luminescence; in the data active = inhibition above about 41%; inconclusive = no clear call, values can overlap the other calls;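 also: 0% = neutral control wells and 100% = reference inhibitor control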
EWS-Fli inh: inhibitors of EWS/Fli oncoprotein transcriptional activity. 350,000 compounds, 0.67% hits. inhibition, % at 12.6 µM. AID 651661. A673 NR0B1-luciferase reporter, viability-normalised;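 active = mean inhibition of at least 50% after viability correction, with every replicate also passing that limit; inconclusive = mean reaches 50% but only one of two replicates passes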;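 also: firefly luciferase signal divided by Alamar Blue viability fluorescence both relative to DMSO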
TWEAK Fn14 block: blocks TWEAK-Fn14 interaction in a reporter cell assay. TWEAK-stimulated Fn14 reporter cells, luciferase luminescence, 8 h. inhibition, % at 10 µM. 360,000 compounds, 2% hits. AID 1159606; in the data active = inhibition above about 50%
The depositor's hits bear a star; ? = inconclusive; / = no result shown.

SMILES	LGR2 antag	TROY NFkB inh	LMP1 NFkB inh	EWS-Fli inh	TWEAK Fn14 block
CC(C)CNC(=O)c1c(N)n(Cc2ccco2)c2nc3ccccc3nc12	/	16	1	/	38
CCN1/C(=C/C=C/C2=[N+](CC)c3ccccc3C2(C)C)C(C)(C)c2ccccc21	55*	66*	39	59*	82*
CCOC(=O)c1c(N)n(Cc2ccc(OC)cc2)c2nc3ccccc3nc12	4	/	/	/	/
CCOC(=O)[C@]12Cc3c(cc(OC)c(OC)c3OC)[C@H]1N(C1CCCCC1)C(=O)c1ccccc12	?	45	/	48	48
O=C(Cc1ccccn1)N1CCCCN2[C@H](CO)[C@@H](c3ccc(C#Cc4ccccc4)cc3)[C@H]2C1	2	/	/	1	/
CN1CCN(c2ccc([N+](=O)[O-])c3no[n+]([O-])c23)CC1	105*	-8	76*	33	104*
Cc1cc([N+](=O)[O-])c2ccccc2[n+]1[O-]	/	-31	90*	/	4
COC(=O)C1=C(c2ccc(-c3ccccc3)c(F)c2)C[C@@H]2CC[C@H]1N2C(=O)N1CCC(C)CC1	/	13	45*	16	25
COc1cccc(-n2c(-c3ccoc3)nc3ccccc3c2=O)c1	/	-16	-1	/	-11
COc1ccc(NC2Oc3cc4c(cc3C(c3cc(OC)c(OC)c(OC)c3)C2C)OCO4)cc1 (stereo unspecified)	-12	20	-5	54*	24
CCOC(=O)[C@]12Cc3cc(Cl)ccc3[C@H]1N(C1CCCCC1)C(=O)c1cc(OC)ccc12	101*	63*	/	68*	102*
CC1=C2C(=O)C3C(CC=C4CC(O)CCC43C)C2CCC12OC1CC(C)CNC1C2C (stereo unspecified)	-4	3	10	7	97*
CCN(CC)c1ccc(N=Cc2c(O)n(CCc3ccc(OC)c(OC)c3)c(=O)[nH]c2=O)cc1	51*	38	29	/	52*
O=c1[nH]c2ccccc2n1C1CCN(C(CCc2ccccc2)c2nnnn2Cc2ccccc2)CC1 (stereo unspecified)	99*	71*	/	24	94*
CCOC(=O)[C@@H]1[C@@H]2NC(=O)N(C)[C@@]1(C)Oc1ccccc12	/	/	/	-4	/
O=c1[nH]c2ccccc2n1C1CCN(C(c2ccccc2OC(F)(F)F)c2nnnn2Cc2ccccc2)CC1 (stereo unspecified)	61*	61*	/	2	61*
CCOC(=O)[C@]12Cc3ccc(C)cc3[C@H]1N(C1CCCCC1)C(=O)c1cc(OC)ccc12	55*	48	/	?	101*
O=C(Cc1ccccc1)N1CCCCN2[C@H](CO)[C@H](c3ccc(C#CC4(O)CCCC4)cc3)[C@@H]2C1	-1	/	/	8	/
CC(C)S(=O)(=O)N1Cc2ccc(Br)cc2-n2nncc2C1	-9	/	/	-8	/
COC(=O)[C@H]1[C@H](CO)[C@H]2Cn3c(ccc(C4=CCCC4)c3=O)[C@@H]1N2CC1CCCC1	1	/	/	-5	/
COc1ccc(-[n+]2c(-c3ccccc3)cc(-c3ccc(C)cc3)cc2-c2ccccc2)cc1	28	49	-1	41	61*
COc1cc2c(cc1/C=C/[N+](=O)[O-])OCO2	103*	62*	-1	19	64*
CN1CCN(c2ccc3c(c2)S(=O)(=O)c2ccccc2C3=O)CC1	-108	-32	-8	-123	-22
COCCNC(=O)c1c(NC(=O)c2ccc(Br)o2)n(Cc2ccccc2)c2nc3ccccc3nc12	15	68*	2	4	58*
COc1ccc(Cn2c(N)c(C(=O)NCc3ccco3)c3nc4ccccc4nc32)cc1OC	/	67*	3	/	19
SMILES	LGR2 antag	TROY NFkB inh	LMP1 NFkB inh	EWS-Fli inh	TWEAK Fn14 block
COC(=O)[C@@H]1[C@@H](CO)[C@@H]2Cn3c(cccc3=O)[C@H]1N2C(=O)C1CCCC1	5	/	/	-4	/
O=C(O)[C@H]1[C@H](CO)[C@H]2Cn3c(ccc(C4=CCCC4)c3=O)[C@@H]1N2C(=O)Cc1ccccn1	11	/	/	3	/
COc1ccc(C(c2nnnn2C2CCCC2)N2CCC3(CC2)C(=O)NCN3c2ccccc2)cc1 (stereo unspecified)	5	56*	/	9	-8
CN1C[C@H](CNC(=O)OCc2ccccc2)C[C@@H]2c3cccc4c3c(cn4C)C[C@H]21	/	-1	-15	6	60*
CC=Cc1ccc2n(c1=O)C[C@H]1[C@H](CO)[C@@H](C(=O)N(C)C)N[C@@H]21 (mixture of isomers)	-6	/	/	-6	/
N#Cc1cn(C2OC(CO)C(O)C2O)c2ncnc(N)c12 (stereo unspecified)	94*	52*	-181	-7	72*
COCCNC(=O)c1c(N)n(CCC(C)C)c2nc3ccccc3nc12	/	73*	-38	/	35
CCCCNC(=O)c1c(N)n(CCCOC)c2nc3ccccc3nc12	/	26	15	/	4
CC12CCC(O)CC1CCC1C2CCC2(C)C(C3=CC(=O)OC3)C(O)CC12O (stereo unspecified)	77*	37	-3	36	53*
COc1ccc(-c2ccc3n(c2=O)C[C@H]2[C@H](CO)[C@@H](C(=O)O)[C@@H]3N2C(=O)c2ccccc2F)cc1	-6	/	/	-9	/
COCCN1C(=O)/C(=C/c2c(OC)cc(OC)cc2OC)C(=O)N(c2ccccc2)C1=O	-2	13	-8	-1	70*
CC=Cc1ccc2n(c1=O)C[C@H]1[C@H](CO)[C@@H](C(=O)O)[C@@H]2N1S(=O)(=O)c1ccccc1F (mixture of isomers)	-16	/	/	-13	/
O=C(O)[C@@H]1[C@@H](CO)[C@@H]2Cn3c(ccc(C4=CCCC4)c3=O)[C@H]1N2C(=O)Cc1ccccn1	-16	/	/	1	/

Screening results deposited in PubChem BioAssay by several laboratories.
